Compound activity deposited in PubChem by several laboratories.
An excerpt weighted towards active compounds, which were near 2.3% of everything screened.
Rce1 inhib = yeast Rce1p protease inhibitors, primary screen, biochemical, fluorescence, cell-free homogeneous; CAAX prenyl protease 2 (Saccharomyces cerevisiae (strain ATCC 204508 / S288c)), Q03530; yeast membranes, quenched prenylated peptide cleavage fluorescence; calls only; 0.27% of 290,000 active;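 active = fall in fluorescence gain of 50% or more versus controls, with final raw signal at or below 3038400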
Target sequence (Q03530 whole entry, looked up): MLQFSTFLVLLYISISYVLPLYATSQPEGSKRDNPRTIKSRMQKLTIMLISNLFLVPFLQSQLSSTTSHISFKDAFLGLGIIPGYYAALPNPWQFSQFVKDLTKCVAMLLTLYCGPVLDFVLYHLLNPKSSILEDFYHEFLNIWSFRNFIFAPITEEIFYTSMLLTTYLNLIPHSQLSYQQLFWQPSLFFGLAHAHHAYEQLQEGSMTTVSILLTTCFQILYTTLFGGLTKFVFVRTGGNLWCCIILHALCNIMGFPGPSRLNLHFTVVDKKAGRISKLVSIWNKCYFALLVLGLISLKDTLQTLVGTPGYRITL
Kir21 block = inhibitors of mouse Kir2.1 inward-rectifier potassium channel | HEK293-Kir2.1, FluxOR thallium flux fluorescence; hits give low values | B-score at 10 µM | 0.85% of 310,000 active;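 active = fluorescence ratio B-score at or below minus 3 SD of library scores, with starting-brightness B-score within 2 SD, cut at about -4.2 in these data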;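 note: channel flux triggered by added potassium and thallium sulfate stimulus; B-score of peak minus minimum fluorescence over baseline after thallium stimulus; more negative B-score means stronger Kir2.1 block with less thallium influx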
PfM18AAP inh = PfM18AAP inhibitors, malaria aminopeptidase, primary screen, biochemical, QFRET, recombinant enzyme. AID 1822, 2009. M18 aspartyl aminopeptidase (Plasmodium falciparum 3D7). 1.2% of 290,000 active. inhibition, % at 7.35 µM. H-Glu-NHMec fluorogenic cleavage;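 active = inhibition above the campaign mean inhibition over all tested compounds plus 3 SD, cut at about 28% in these data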
DNA FID counter = compounds displacing fluorescent DNA intercalator, primary screen, artefact control for HCV NS3 helicase inhibitor project, biochemical, FID fluorescence. AID 1845, 2009. 0.17% of 290,000 active. inhibition, % at 7.9 µM. DNA fluorescent intercalator displacement; in the data active = inhibition above about 37%;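 note: higher means more ethidium bromide displaced from hairpin DNA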
Each line names hits and unclear results; the compound was inactive in the other large screens.

N=C1/C(=C\c2coc3ccc(O)cc3c2=O)C(=O)N=C2SC=CN12	PfM18AAP inh 49
O=C(CC1Sc2ncnn2C1=O)Nc1ccc(Cl)cc1 (configuration not stated)	PfM18AAP inh 30
CCc1ccc(/C=C/C(=O)c2cc(Br)ccc(=O)c2O)cc1	PfM18AAP inh 60
O=S(=O)(Nc1c(S(=O)(=O)c2ccccc2)c2nc3ccccc3nc2n1C1CCCCC1)c1ccccc1	Kir21 block -5.13
CCc1cc(C(=O)NCC(C)(C)N2CCOCC2)sc1C	none (no result: PfM18AAP inh, DNA FID counter)
COCC1CCCCN1C(=O)c1ccc(OC)c(OC2CCN(C(C)C)CC2)c1 (configuration not stated)	none
CS(=O)(=O)CC(=O)Nc1ccc2nc3n(c(=O)c2c1)CCCCC3	none
COc1ccc(NC(=S)Nc2ccc3nccnc3c2)cc1	none
Cc1ccc(S(=O)(=O)NCCc2ccccc2)cc1	none
CC1(c2ccccc2)CC(C)(C)N2C(=O)Cc3cccc1c32 (configuration not stated)	none
CCOC(=O)c1c(CSCc2ccccc2)oc2ccc(O)c(CN(C)C)c12	none
C/C(=N\O)c1ccc(Cl)cc1Cl	none (no result: Rce1 inhib)
CC(C)(C)c1cc(CCC(=O)NN)cc(C(C)(C)C)c1O	none
C=CCc1cc(Cl)ccc1OCCCNC(C)C	none
O=C(Nc1ccccc1NC(=O)c1csnn1)c1csnn1	PfM18AAP inh 73
CCCCCCCCCC[N+](C)(C)CC/C=C1/c2ccccc2Sc2ccc(Cl)cc21	Rce1 inhib active
CCN(CCCNC(=O)CCc1nc(-c2ccc(OC)cc2)no1)c1cccc(C)c1	PfM18AAP inh 32
Cc1cc(C)n(C(C[N+](=O)[O-])c2ccc(Cl)cc2)n1 (configuration not stated)	Kir21 block -5.2
O=C(CCC1CCCCC1)Nc1nncs1	none
CCN1C(=O)CSc2ccc(C(=O)NCc3ccc(OC)cc3)cc21	Kir21 block -8.9
OC(CNC1CCCc2ccccc21)COc1c(Cl)cccc1Cl (configuration not stated)	Kir21 block -8.9
O=C(c1ccccc1)c1ccc(OCC(O)CNCc2ccc(Cl)cc2)cc1 (configuration not stated)	Kir21 block -4.7
COc1ccccc1CC(NC(C)=O)C(=O)NC1CCN(C(=O)Nc2ccccc2F)CC1 (configuration not stated)	none
COc1cccc(CNCC(O)COc2ccc(C(=O)c3ccccc3)cc2)c1 (configuration not stated)	Kir21 block -5.4
FC(F)(F)c1cccc(Cn2c3[n+](c4ccc(C(F)(F)F)cc42)CCCCC3)c1	none
Oc1ccc(-c2nccc(-c3ccc(F)cc3)n2)cc1	none
CC(=O)N1CCOc2ccc(S(=O)(=O)NCc3ccccc3Cl)cc21	none
[2H]C([2H])(CCOS(N)(=O)=O)c1ccccc1	none
COc1ccc(-n2nc(C(=O)NCC(=O)O)c3ccccc3c2=O)cc1	none
CCc1ccc2[nH]c(=O)c(C(c3nnnn3CCOC)N3CCN(c4ccc(F)cc4)CC3)cc2c1 (configuration not stated)	none
c1ccc(CNc2ccc(CNc3ncn[nH]3)cc2)cc1	none
c1ccc(C[n+]2cccc3c4ccccc4ccc32)cc1	Rce1 inhib active
Cc1ccc(SC2CC(=O)N(c3ccc4c(c3)OCCO4)C2=O)cc1 (configuration not stated)	none
COc1cccc(C(=O)Nc2ccc(C(=O)NCC3CCCO3)cc2)c1 (configuration not stated)	none (no result: PfM18AAP inh, DNA FID counter)
COc1ccc(CNCC(O)(c2ccc(F)cc2)c2ccc(F)cc2)cc1	Kir21 block -8.3
N=c1c2c(-c3ccccc3)c(-c3ccccc3)n(Cc3ccco3)c2ncn1CCO	Kir21 block -9.9
Cc1ccc(-c2csc(=Nc3cccnc3)n2CCCN2CCCC2=O)cc1C	none
O=C1CCCC2=C1C(c1ccc(O)c(O)c1)c1c(ccc3ncccc13)N2 (configuration not stated)	PfM18AAP inh 77
COc1ccc(CN(C(=O)c2cc(=O)c3ccccc3o2)C2CCS(=O)(=O)C2)cc1OC (configuration not stated)	none
O=C(Nn1cnnc1)c1cc2c(s1)CCCC2	PfM18AAP inh 32
CN1CCN(c2ccc(Nc3ccnc4cc(Cl)ccc34)cc2)CC1	Kir21 block -6.79, DNA FID counter 82.9
Cc1sc2nc(CSc3ccccc3)nc(N3CCN(C)CC3)c2c1C	Kir21 block -4.7
